# Results published in PubChem BioAssay AID651800 (The Scripps Research Institute Molecular Screening Center, 2012).
# In all, about 360,000 compounds went through this assay and about 1,300 (0.36%) were called active. Rule as the data show it: active = inhibition above about 19%; inactive = the rest. Only a selection was taken, and actives are over-represented in it overall.
# System: T-cell receptor (TCR)
# Test: small molecules blocking TCR binding to CD3 – biochemical, fluorescence, TAMRA-labeled TCR probe, primary screen (AID 651800);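 also: recombinant mutant TCR 2C K166C tagged with TAMRA read by polarization; 0% = receptor in buffer alone and 100% = receptor with positive control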
# Conditions: at 9.4 µM, active compounds read high
row,SMILES,inhibition
1,CCN(CC)c1ccc2cc(C(N)=O)/c(=N\NC(=O)c3ccncc3)oc2c1,30.5% (active)
2,COC(=O)C1=C(C(=O)OC)C2C=C(C(C)C)C1C(=O)C2(C)O (stereo not given),-5.88% (inactive)
3,O=C(Nc1ccccc1)c1ccccc1Br,-6.01% (inactive)
4,O=C(c1cc(-c2ccco2)nc2ccccc12)N(Cc1nnc(-c2ccc(Cl)cc2)o1)C1CC1,-2.45% (inactive)
5,COC(=O)c1ccc(CN2C(=O)[C@]3(OCCC=C[C@H]3C)c3c(Br)cccc32)cc1,-2.86% (inactive)
6,O=C(Nn1c(SCc2ccc([N+](=O)[O-])cc2)nc2ccccc2c1=O)c1ccc(F)cc1,4.61% (inactive)
7,COc1cc(OC)cc(C(=O)N[C@H](C(=O)Nc2nc3ccccc3[nH]2)C(C)C)c1,-1.15% (inactive)
8,C=CCN1C(=O)N(Cc2ccccc2)c2ccccc2S1(=O)=O,-2.76% (inactive)
9,CCOC(=O)C(C)n1nc(-c2ccccc2)c2ccccc2c1=O (stereo not given),1.19% (inactive)
10,NS(=O)(=O)c1ccc(NC(=O)COC(=O)c2c3c(nc4ccccc24)/C(=C\c2ccc4c(c2)OCO4)CCC3)cc1,50.3% (active)
11,COCCNC(=S)N(C)[C@H]1C[C@H]2c3[nH]c4ccccc4c3CCN2C[C@H]1[C@H](C)O,10.3% (inactive)
12,CC(=O)c1c(C)[nH]c(C(=O)COc2ccc3c(C)cc(=O)oc3c2)c1C,-7.65% (inactive)
13,CSc1ccc(/C=N/NC(=O)c2cccc(Cl)c2)cc1,-1.56% (inactive)
14,O=C(C(=O)N1CCC(CNS(=O)(=O)Cc2ccccc2)CC1)c1cc2ccccc2o1,-2.01% (inactive)
15,CNC(=S)NNC(=O)c1ccc(N(C)C)cc1,5.64% (inactive)
16,CC(NC(=S)Nc1ccc(S(N)(=O)=O)cc1)c1ccc2c(c1)OCO2 (stereo not given),-3.8% (inactive)
17,Cc1c(CCC(=O)O)c(=O)oc2c(C)c(OCc3ccccc3Cl)ccc12,-7.63% (inactive)
18,CCOC(=O)Cn1c2c(n(-c3ccc(F)cc3)c1=O)C=C(c1ccccc1)[C@@H](C)C(C(=O)N(C)C1CCCCC1)=C2,5.23% (inactive)
19,CN1CCCCC(NC(=O)C(C)(C)C)C1=O (stereo not given),-0.73% (inactive)
20,COc1cccc(CNC(=O)[C@H]2CCCN2C(=O)[C@H]2CCCN2C(=O)c2cc(F)cc(F)c2)c1,-6.91% (inactive)
21,Cc1cc(N2CCN(C(=O)OC(C)(C)C)C[C@H]2C)ccc1N1CCN(Cc2ccccc2)[C@H](C)C1,-1.77% (inactive)
22,COc1ccccc1-c1ccc([C@@H]2C[C@H]3[C@H](CON3C)CN2S(=O)(=O)c2cc(Cl)cc(Cl)c2)cc1,-0.88% (inactive)
23,COC(=O)C1=C(C)N(Cc2ccc(F)cc2)C(=S)NC1c1cccc(Cl)c1 (stereo not given),3% (inactive)
24,COc1ccc(/C(N)=N/OC(=O)CCCc2ccccc2)cc1,3.62% (inactive)
25,COC(=O)c1ccc(-c2c(-c3ccccc3)ncc3cc(OC)c(OC)cc23)cc1,-0.95% (inactive)

row,SMILES,inhibition
1,CC(C)(C)c1ccc(S(=O)(=O)NCC2CCN(C(=O)C(=O)c3cc4ccccc4o3)CC2)cc1,-7.28% (inactive)
2,C=CC1=C(C(=O)O)N2C(=O)[C@@H](NC(=O)/C(=N/OCC(=O)O)c3csc(N)n3)[C@H]2SC1,25.6% (active)
3,CC(=O)N/N=C(\C)c1ccc(Br)cc1Br,2.37% (inactive)
4,COc1ccc(NC(=O)N(C)C[C@@H]2OCCCC[C@@H](C)Oc3ccc(NC(=O)NC4CCCCC4)cc3C(=O)N([C@H](C)CO)C[C@@H]2C)cc1,4.84% (inactive)
5,COC(=O)C1=C(C)NC(=S)NC1c1ccc(OC)cc1 (stereo not given),0.64% (inactive)
6,Cc1cccc(C(=O)Nc2ccc3c(c2)C(=O)N(CC(C)C)C3=O)c1,-1.41% (inactive)
7,CN1C(=O)CN2CCc3ccccc3C2c2cc(Cl)ccc21 (stereo not given),-2.81% (inactive)
8,COc1ccccc1C(=O)Nn1cnnc1,-2.57% (inactive)
9,Cc1ccccc1NCC(=O)N/N=C\c1ccc([N+](=O)[O-])s1,21.7% (active)
10,CN[C@H]1C[C@H]2c3[nH]c4c(-c5ccccc5)cccc4c3CCN2C(=O)[C@H]1[C@H](C)O,2.21% (inactive)
11,O=C(/C=C/c1cn(-c2ccccc2)nc1-c1ccc2c(c1)OCCO2)NCCCN1CCOCC1,-3.23% (inactive)
12,COc1ccc(-c2ccccc2C2Cc3nnccc3CN2C(=O)Nc2ccccc2)cc1 (stereo not given),-1.6% (inactive)
13,O=C(NCC1CCCO1)C(C(=O)c1ccccc1)n1cc(Cl)ccc1=O (stereo not given),4.24% (inactive)
14,CC1CCCN(c2cccc3c2S(=O)(=O)N(Cc2ccc(F)cc2)[C@@H](C)[C@H](c2ccccc2)O3)C1 (stereo not given in full),-3.78% (inactive)
15,O=C(NNC(=O)c1ccccc1O)c1ccccc1O,40% (active)
16,COC(=O)Cc1nnn2c1[C@H](C)[C@@H](OC)c1cc(Br)ccc1-2,-3.71% (inactive)
17,CCCCNc1cccc2c1S(=O)(=O)N[C@@H](C)CO2,2.35% (inactive)
18,COc1cccc(-c2cc(CNC(=O)[C@@H](Cc3ccccc3)NC(=O)[C@H]3O[C@@H](n4cnc(C(N)=O)n4)[C@H](O)[C@@H]3O)no2)c1,0.79% (inactive)
19,CCN(C(=O)Nc1cccc2ccccc12)c1ccccc1,66.9% (active)
20,CC(NC(=O)c1ccccc1F)c1cccc2ccccc12 (stereo not given),-0.21% (inactive)
21,O=S1(=O)c2ccc(Br)cc2-n2nncc2CN1Cc1cccc(Cl)c1,3.21% (inactive)
22,O=C(NCc1ccccc1)[C@@H]1CCCN1C(=O)[C@@H](NS(=O)(=O)c1ccc(F)cc1F)C1CCCCC1,-7.08% (inactive)
23,O=C(NNC(=O)c1cc(S(=O)(=O)N2CCCCC2)ccc1Cl)c1ccccc1O,16.6% (inactive)
24,CCCC1OC23CCCCC2C(C#N)(C#N)C1(C#N)C(=N)O3 (stereo not given),24.9% (active)
25,Cc1ccc(C(=O)NCC(=O)O)cc1S(=O)(=O)N1CCCCC1,21.8% (active)
